Experimental data: PubChem BioAssay
Values joined by “and” are separate entries in the source; they are usually repeats but may differ in a detail not shown here. Equal values may be shown once. Active and inactive are the calls of the source.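 Rule for the calls, unless noted: active = mean inhibition over 43.08%, the solvent-only control mean plus 3 SD; inactive = the rest.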 Bridge positions count the residues as written; N and C are the ends. Square brackets hold non-standard residues; d marks the D form. Peptide text beside a SMILES is read from it.

Key:
[1] = target: Nuclear receptor coactivator 3 (Homo sapiens) (UniProt Q9Y6Q9); assay: SRC3 coactivator transcriptional activity inhibitors, confirmation, cell-based, luminescence, quadruplicate (AID 588792); conditions: HEK293 GAL4-SRC3 luciferase reporter, at 3.6 µM, hits give high values;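 note: 0% = DMSO treated cells and 100% = gossypol at 36 µM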
[2] = test system: transactivating tegument protein VP16 (Human herpesvirus 1), Gal4-VP16 luciferase reporter; assay: VP16 transactivation inhibitors, counter-screen for SRC3 inhibitor project, cell-based, luminescence, high throughput (AID 588794; in the data active = inhibition above about 30%); conditions: mammalian cells, VP16-driven luciferase reporter luminescence; at 3.6 µM; hits give high values
[3] = target: Nuclear receptor coactivator 1 (Homo sapiens) (UniProt Q15788); assay: SRC1 coactivator transcriptional activity inhibitors, confirmation, cell-based, luminescence, quadruplicate (AID 588820;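 active = mean inhibition above 46.68%, the untreated control wells mean plus 3 SD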;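 note: 0% = DMSO wells and 100% = gossypol 36 µM treated wells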); conditions: HEK293 GAL4-SRC1 luciferase reporter, at 3.6 µM, hits give high values
[4] = VP16 transactivation inhibitors, counter-screen for SRC1 inhibitor project, cell-based, luminescence, high throughput (AID 588824; in the data active = inhibition above about 25%); conditions: cell-based VP16 transactivation luciferase luminescence; at 3.6 µM; hits give high values
[5] = StAR promoter reporter inhibitors, counter-screen for LRH-1 inverse agonist project, cell-based, luminescence, high throughput (AID 651611; in the data active = inhibition above about 28%); conditions: StAR promoter luciferase reporter counterscreen, at 3.6 µM, hits give high values
[6] = target: Nuclear receptor subfamily 5 group A member 2 (Homo sapiens) (UniProt O00482); assay: LRH-1 (NR5A2) inverse agonists, retest, confirmation, cell-based, luminescence (AID 651613; in the data active = inhibition above about 42%;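 note: HEK293T cells co-transfected with LRH-1 and StAR promoter luciferase reporter; 0% = vehicle wells and 100% = parental cells lacking receptor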); conditions: cell-based LRH-1 luciferase reporter, inverse agonism; at 3.6 µM; hits give high values
[7] = target: Steroidogenic factor 1 (Homo sapiens) (UniProt Q13285); assay: SF1 (NR5A1) inverse agonists, counter-screen for LRH-1 inverse agonist project, cell-based, luminescence, high throughput (AID 651614; in the data active = inhibition above about 44%;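 note: cells cotransfected with StAR promoter reporter and SF1 expression vector; 0% = vehicle on cells with receptor and 100% = vehicle on cells lacking receptor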); conditions: cell-based SF1 luciferase reporter, at 3.6 µM, hits give high values
[8] = VP16 transactivation reporter inhibitors, counter-screen for LRH-1 inverse agonist project, cell-based, luminescence, high throughput (AID 651615; in the data active = inhibition above about 33%); conditions: Gal4-VP16 luciferase reporter cells, at 3.6 µM, hits give high values
[9] = test system: transactivating tegument protein VP16 (Human herpesvirus 1); assay: VP16 transactivation reporter inhibitors, counter-screen for SRC2 inhibitor project, cell-based, luminescence, single concentration (AID 652007; in the data active = inhibition above about 36%); conditions: cell-based VP16 transactivation luciferase reporter, at 8.9 µM, hits give high values
[10] = target: Nuclear receptor coactivator 2 (Homo sapiens) (UniProt Q15596); assay: SRC2 coactivator transcriptional activity inhibitors, confirmation, cell-based, luminescence, HEK293, triplicate (AID 652008;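 active = mean inhibition above 46.5%, the solvent-only control mean plus 3 SD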;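 note: 0% = DMSO-treated cells and 100% = Gossypol at 36 µM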); conditions: HEK293 GAL4-SRC2 luciferase reporter, at 8.9 µM, hits give high values

Measured: inhibition

Nuclear receptor coactivator 3 (Homo sapiens), sequence (Q9Y6Q9 whole entry, looked up, the tested form may be a part): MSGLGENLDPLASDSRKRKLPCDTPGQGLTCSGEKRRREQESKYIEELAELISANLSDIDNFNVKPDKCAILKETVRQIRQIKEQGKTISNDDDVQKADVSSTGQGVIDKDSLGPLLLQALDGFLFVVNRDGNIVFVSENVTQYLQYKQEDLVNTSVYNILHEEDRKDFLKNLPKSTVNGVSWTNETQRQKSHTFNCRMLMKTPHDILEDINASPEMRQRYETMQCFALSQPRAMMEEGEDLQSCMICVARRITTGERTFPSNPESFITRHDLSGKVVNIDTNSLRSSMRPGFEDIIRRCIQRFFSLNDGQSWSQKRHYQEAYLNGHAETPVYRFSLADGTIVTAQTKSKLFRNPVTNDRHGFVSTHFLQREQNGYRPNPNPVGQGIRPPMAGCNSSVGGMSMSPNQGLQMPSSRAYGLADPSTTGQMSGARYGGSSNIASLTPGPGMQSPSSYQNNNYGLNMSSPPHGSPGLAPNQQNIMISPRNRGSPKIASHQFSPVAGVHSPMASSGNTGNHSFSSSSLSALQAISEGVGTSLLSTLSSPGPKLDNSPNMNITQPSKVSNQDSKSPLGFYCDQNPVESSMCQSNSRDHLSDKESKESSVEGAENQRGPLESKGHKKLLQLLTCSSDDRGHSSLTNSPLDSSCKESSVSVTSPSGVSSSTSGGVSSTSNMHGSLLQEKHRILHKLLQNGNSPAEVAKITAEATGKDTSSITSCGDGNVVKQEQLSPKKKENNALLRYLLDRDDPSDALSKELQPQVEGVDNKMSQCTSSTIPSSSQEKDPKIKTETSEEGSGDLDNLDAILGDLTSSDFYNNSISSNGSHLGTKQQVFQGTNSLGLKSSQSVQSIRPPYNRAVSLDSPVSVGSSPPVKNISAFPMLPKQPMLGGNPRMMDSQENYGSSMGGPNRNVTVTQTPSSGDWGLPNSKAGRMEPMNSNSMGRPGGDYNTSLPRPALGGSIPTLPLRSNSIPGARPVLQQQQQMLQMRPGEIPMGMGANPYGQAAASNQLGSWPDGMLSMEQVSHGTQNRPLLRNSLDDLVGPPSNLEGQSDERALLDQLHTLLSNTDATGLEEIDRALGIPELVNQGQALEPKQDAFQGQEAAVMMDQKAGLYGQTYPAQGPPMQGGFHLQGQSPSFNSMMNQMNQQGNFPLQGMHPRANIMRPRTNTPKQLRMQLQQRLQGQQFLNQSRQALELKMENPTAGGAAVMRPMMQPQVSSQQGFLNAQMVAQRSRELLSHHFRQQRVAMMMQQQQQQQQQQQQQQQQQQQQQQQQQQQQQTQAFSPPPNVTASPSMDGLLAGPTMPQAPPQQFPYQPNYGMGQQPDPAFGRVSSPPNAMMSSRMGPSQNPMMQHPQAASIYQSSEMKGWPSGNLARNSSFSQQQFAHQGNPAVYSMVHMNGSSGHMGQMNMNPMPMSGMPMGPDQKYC
Nuclear receptor coactivator 1 (Homo sapiens), sequence (Q15788 whole entry, looked up, the tested form may be a part): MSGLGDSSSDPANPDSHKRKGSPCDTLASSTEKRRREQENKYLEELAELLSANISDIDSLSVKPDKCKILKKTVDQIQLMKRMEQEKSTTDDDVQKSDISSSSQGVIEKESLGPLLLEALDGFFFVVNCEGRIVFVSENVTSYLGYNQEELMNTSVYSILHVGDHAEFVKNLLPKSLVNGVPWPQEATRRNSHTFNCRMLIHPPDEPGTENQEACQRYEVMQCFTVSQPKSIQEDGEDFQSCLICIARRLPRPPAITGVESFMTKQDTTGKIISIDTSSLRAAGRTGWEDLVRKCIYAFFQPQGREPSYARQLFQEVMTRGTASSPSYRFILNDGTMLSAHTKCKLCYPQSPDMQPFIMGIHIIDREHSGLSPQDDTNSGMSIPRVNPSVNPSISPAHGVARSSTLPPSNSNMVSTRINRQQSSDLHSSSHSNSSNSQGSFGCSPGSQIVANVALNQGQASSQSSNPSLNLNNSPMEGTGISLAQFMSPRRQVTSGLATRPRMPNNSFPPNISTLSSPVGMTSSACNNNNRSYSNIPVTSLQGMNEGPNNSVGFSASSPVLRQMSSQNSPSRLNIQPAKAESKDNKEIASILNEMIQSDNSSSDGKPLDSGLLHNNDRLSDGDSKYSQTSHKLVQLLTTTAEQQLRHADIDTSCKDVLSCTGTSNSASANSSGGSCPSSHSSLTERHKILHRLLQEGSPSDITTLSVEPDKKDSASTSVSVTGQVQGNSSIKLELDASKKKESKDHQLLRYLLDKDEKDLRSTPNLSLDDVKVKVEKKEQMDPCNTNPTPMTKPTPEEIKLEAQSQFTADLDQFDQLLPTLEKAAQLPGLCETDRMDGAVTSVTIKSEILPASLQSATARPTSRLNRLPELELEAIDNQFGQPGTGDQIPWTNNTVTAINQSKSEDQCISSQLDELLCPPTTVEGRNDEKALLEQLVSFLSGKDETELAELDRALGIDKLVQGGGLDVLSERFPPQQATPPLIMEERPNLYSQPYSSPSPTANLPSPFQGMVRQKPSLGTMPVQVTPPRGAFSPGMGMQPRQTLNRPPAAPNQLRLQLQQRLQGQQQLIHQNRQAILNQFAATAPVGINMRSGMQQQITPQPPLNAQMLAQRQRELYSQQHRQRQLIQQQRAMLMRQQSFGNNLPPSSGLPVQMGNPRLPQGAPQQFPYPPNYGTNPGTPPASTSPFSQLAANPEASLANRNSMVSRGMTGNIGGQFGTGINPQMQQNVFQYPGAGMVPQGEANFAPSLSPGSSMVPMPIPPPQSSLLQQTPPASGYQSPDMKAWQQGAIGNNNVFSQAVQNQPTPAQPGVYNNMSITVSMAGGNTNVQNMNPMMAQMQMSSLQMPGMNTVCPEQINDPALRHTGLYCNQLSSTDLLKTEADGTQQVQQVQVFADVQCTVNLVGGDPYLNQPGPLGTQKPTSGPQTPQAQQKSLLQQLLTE
Nuclear receptor subfamily 5 group A member 2 (Homo sapiens), sequence (O00482 whole entry, looked up): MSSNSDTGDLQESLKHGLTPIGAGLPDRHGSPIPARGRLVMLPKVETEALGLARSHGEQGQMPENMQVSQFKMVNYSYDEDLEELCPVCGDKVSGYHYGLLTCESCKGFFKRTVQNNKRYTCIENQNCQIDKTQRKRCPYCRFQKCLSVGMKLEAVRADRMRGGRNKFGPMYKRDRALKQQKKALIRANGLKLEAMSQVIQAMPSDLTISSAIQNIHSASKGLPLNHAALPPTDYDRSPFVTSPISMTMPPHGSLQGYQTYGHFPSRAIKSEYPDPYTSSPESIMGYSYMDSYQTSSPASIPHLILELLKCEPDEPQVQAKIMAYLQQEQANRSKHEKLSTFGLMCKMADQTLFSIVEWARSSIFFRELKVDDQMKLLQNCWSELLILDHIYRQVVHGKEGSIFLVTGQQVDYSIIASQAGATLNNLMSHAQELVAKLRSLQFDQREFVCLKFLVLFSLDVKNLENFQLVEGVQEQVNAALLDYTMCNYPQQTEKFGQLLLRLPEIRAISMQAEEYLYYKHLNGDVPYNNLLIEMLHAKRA
Nuclear receptor coactivator 2 (Homo sapiens), sequence (Q15596 whole entry, looked up, the tested form may be a part): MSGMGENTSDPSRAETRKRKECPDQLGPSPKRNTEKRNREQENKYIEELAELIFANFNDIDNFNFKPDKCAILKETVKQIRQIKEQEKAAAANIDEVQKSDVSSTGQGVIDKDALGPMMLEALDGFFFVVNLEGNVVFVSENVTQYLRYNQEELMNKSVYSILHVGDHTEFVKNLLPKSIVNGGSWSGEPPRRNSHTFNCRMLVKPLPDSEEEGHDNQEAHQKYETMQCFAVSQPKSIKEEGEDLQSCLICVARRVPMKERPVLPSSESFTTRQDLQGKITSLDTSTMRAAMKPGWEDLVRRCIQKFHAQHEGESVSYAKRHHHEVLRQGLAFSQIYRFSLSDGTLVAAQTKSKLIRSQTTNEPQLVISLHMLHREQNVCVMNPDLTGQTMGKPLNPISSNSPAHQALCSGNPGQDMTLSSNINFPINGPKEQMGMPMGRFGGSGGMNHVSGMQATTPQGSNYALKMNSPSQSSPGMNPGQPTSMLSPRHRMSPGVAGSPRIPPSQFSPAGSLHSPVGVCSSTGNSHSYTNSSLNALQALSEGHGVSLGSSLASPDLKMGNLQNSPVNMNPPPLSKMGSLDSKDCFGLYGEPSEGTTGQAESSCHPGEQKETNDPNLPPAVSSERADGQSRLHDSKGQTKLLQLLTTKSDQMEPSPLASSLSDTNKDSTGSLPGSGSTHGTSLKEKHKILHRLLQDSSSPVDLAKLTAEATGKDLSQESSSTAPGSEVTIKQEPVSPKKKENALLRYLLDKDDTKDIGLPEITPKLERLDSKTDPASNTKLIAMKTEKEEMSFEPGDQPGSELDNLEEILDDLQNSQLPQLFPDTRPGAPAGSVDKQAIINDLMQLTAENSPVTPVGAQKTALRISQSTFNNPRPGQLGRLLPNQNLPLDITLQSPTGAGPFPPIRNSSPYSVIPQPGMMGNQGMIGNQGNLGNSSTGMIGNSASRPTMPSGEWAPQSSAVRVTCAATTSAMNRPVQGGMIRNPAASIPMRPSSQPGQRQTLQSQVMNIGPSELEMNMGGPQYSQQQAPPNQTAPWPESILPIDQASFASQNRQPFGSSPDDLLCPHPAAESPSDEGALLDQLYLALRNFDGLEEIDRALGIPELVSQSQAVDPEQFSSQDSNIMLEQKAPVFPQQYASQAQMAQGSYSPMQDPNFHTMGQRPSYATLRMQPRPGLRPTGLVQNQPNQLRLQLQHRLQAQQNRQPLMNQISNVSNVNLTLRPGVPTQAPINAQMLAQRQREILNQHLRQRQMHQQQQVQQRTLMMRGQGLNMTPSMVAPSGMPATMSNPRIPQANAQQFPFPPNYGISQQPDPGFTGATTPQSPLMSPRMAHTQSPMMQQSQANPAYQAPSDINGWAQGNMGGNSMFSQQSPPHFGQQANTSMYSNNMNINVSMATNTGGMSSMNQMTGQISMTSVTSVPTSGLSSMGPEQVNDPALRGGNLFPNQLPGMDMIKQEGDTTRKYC

COC(=O)Cc1ccc(NC(=O)c2ccc(C(C)(C)C)cc2)cc1
active: [1] 55.9% | [2] 40.7% | [4] 44.8% | [5] 54.3% | [6] 76.9% | [7] 67.3% | [8] 50.8% | [10] 92.9%
inactive: [3] 43.4% | [9] 21.1%

CC1CCC(C(C)C)C(OC(=O)Cn2c(-c3ccccc3)[n+](C)c3ccccc32)C1 (stereo not given)
inactive: [10] 30.4%
active: [1] 74.8% and 54.2% | [2] 76.2% and 68% | [3] 55.1% and 49.6% | [4] 75.8% and 65.7% | [5] 54% | [6] 108% | [7] 83.8% | [8] 94.5% | [9] 49.1%

Cc1[nH]c2ccccc2c(=O)c1C(=O)/C=C/c1ccccc1
active: [1] 76.1% | [2] 58% | [3] 73.7% | [4] 59.6% | [5] 76.2% | [6] 90.2% | [7] 82.9% | [8] 77.8% | [9] 39% | [10] 72.7%

CCOc1ccccc1-n1c(SCC(=O)Nc2ccccc2C(=O)O)nc2ccccc2c1=O
active: [10] 49.9%
inactive: [1] 36.2% | [2] 26% | [3] 16.8% | [4] 14.7% | [5] 16% | [6] -6.48% | [7] 9.06% | [8] -14.2% | [9] 30.9%

COC(=O)CCn1nnc(-c2ccc(C(C)C)cc2)n1
active: [1] 55.4% | [2] 38.7% | [4] 35.6% | [5] 48.7% | [6] 55% | [7] 46.7% | [8] 39.9% | [9] 58.8% | [10] 92.6%
inactive: [3] 40.5%

CC1OC2CC(=O)OC2C2=C1C(=O)c1c(O)cccc1C2=O (stereo not given)
active: [1] 97.6% | [2] 95.2% | [3] 97.5% | [4] 95.2% | [5] 96.8% | [6] 110% | [7] 98.2% | [8] 96.8% | [9] 98.9% | [10] 99.7%

O=C1N(c2ccccc2)C[C@@H]2C[C@@H](c3cc4ccccc4o3)N3CCC[C@@]123
active: [1] 95.3% | [2] 96.3% | [3] 74.5% | [4] 94.7% | [5] 90.4% | [6] 109% | [7] 98% | [8] 98.4% | [9] 47.8%
inactive: [10] 43.3%

O=C(Nc1nc2cc3c(cc2s1)OCCO3)C1=COCCO1
inactive: [1] 30.4% | [2] 26.9% | [3] -78.2% | [4] 13.4% | [5] 24.4% | [6] -3.27% | [8] 4.13%
active: [7] 52.2% | [9] 70.8% | [10] 81.6%

Cc1cccc(-n2ncc3c(N(C)C4CCCCC4)ncnc32)c1
active: [1] 72.9% | [2] 64.4% | [4] 46.4% | [5] 60.6% | [7] 52.7% | [9] 52.5% | [10] 83%
inactive: [3] 28.5% | [6] 11.5% | [8] 29%

Cc1cc(C(=O)CN2C(=O)c3ccccc3S2(=O)=O)c(C)n1CC1CCCO1 (stereo not given)
active: [1] 82.9% | [2] 62.8% | [3] 77.7% | [4] 60% | [5] 78.1% | [6] 81% | [7] 80.4% | [8] 68.2% | [9] 63.7% | [10] 93.7%

CN(C(=O)COc1ccccc1C(=O)NCCOc1ccccc1)c1ccccc1
inactive: [1] 20.1% | [3] -24.3% | [6] 31.8%
active: [2] 32.4% | [4] 32.8% | [5] 63.6% | [7] 54.3% | [8] 37.1% | [9] 36.4% | [10] 47.3%

COc1ccc(/C=C2\SC(=O)N(CCCC(=O)Nc3ccc(C(=O)O)cc3)C2=O)cc1
active: [1] 78% | [2] 71.8% | [3] 72.8% | [4] 63.3% | [5] 74.1% | [6] 75.4% | [7] 71.5% | [8] 58.1% | [9] 88.3% | [10] 93.3%

C=C(C(=O)c1ccccc1)C(NC(C)(C)C)c1ccccc1 (stereo not given)
inactive: [3] -116% | [10] 44.6%
active: [1] 45% | [2] 90.4% | [4] 90.2% | [5] 58.5% | [6] 93.7% | [7] 87.4% | [8] 92.9% | [9] 78.7%

Cc1ccc(-c2nc(-c3ccccn3)no2)cc1
inactive: [3] 29% | [6] 11% | [8] 25%
active: [1] 59.3% | [2] 48.7% | [4] 43.9% | [5] 39.1% | [7] 52% | [9] 66.8% | [10] 85.5%

CN=c1scc(-c2ccccc2F)n1/N=C/c1ccc[nH]1
active: [1] 89% | [2] 86.5% | [3] 71.6% | [4] 75.6% | [5] 87.2% | [6] 70.1% | [7] 85.6% | [8] 78.1% | [9] 87.7% | [10] 96.1%

CCCN(CCC)C1=CC(=[N+]2CCCC2)CC(C)(C)C1
active: [2] 56.8% | [4] 55.3% | [5] 38.3% | [6] 106% | [7] 78.8% | [8] 86.6%
inactive: [1] 25.5% | [3] 36.1% | [9] 29% | [10] 18.8%

O=c1c2ccccc2oc2cc(C#CC3(O)CCCCC3)ccc12
inactive: [1] 32.4% | [3] -2.8% | [4] -14.8% | [5] -28.9% | [6] -129% | [7] -33.5% | [8] -40.4% | [9] -4.85%
active: [2] 33.5% | [10] 48.9%

CCC1(O)C(=O)OCc2c1cc1n(c2=O)Cc2cc3cc(O)ccc3nc2-1 (stereo not given)
active: [1] 94.8% | [2] 79.2% | [3] 68.8% | [4] 77.4% | [5] 84.6% | [6] 104% | [7] 91.4% | [8] 83.8%
inactive: [9] 24.9% | [10] 39.5%

Cc1cc(C(=O)COC(=O)c2ccccc2O)c(C)n1CC1CCCO1 (stereo not given)
active: [1] 88.8% | [2] 85.1% | [3] 81.2% | [4] 76.8% | [5] 73.5% | [6] 64.9% | [7] 76.7% | [8] 75.2% | [9] 86.7% | [10] 96.3%

CCCn1c(C)cc(C(=O)CN2C(=O)c3ccccc3S2(=O)=O)c1C
active: [1] 70.8% | [2] 60.4% | [4] 55% | [5] 67% | [7] 62.4% | [8] 51.2% | [9] 62.8% | [10] 80.5%
inactive: [3] 45.7% | [6] 36%

Nc1ccc(-c2cc3ccccc3oc2=O)cc1
active: [1] 43.5% | [5] 52.2% | [6] 73.5% | [7] 65.2% | [8] 34.1% | [9] 67.1% | [10] 94.6%
inactive: [2] 20.6% | [3] 45% | [4] 18.9%

Cc1ccc(C(=O)N/N=C/c2c(O)ccc3ccccc23)cn1
inactive: [9] -4.97% | [10] 33.4%
active: [1] 65.9% | [2] 62.9% | [3] 58.7% | [4] 75.4% | [5] 84.8% | [6] 102% | [7] 89.9% | [8] 83.8%

CC(C)Nc1ncnc2ccc(Br)cc12
active: [1] 74.3% | [2] 72.7% | [3] 65.3% | [4] 58.9% | [6] 61.1% | [7] 58.4% | [8] 71% | [10] 65.7%
inactive: [5] 17.8% | [9] 20.2%

CC[C@H](C)[C@@H]1NC(=O)[C@@H](CC(C)C)NC(=O)[C@H](C(C)C)NC(=O)[C@H]2CSSC[C@H](NC1=O)C(=O)N2 (cyclo(C[dC]V[dL]I); disulfide 1-2)
active: [1] 99.9% | [2] 98.3% | [3] 99.6% | [4] 98% | [5] 96% | [6] 109% | [7] 97.7% | [8] 97.5% | [9] 98.3% | [10] 99.6%

N#Cc1c(NC(=O)CSc2ncn[nH]2)sc2c1CCCCC2
inactive: [3] 28.3%
active: [1] 51.8% | [2] 65.9% | [4] 59% | [5] 29.9% | [6] 62.8% | [7] 50.1% | [8] 60.7% | [9] 87.6% | [10] 88%

O=C(CCC1CCCC1)Nc1ccc(C(=O)NCc2cccnc2)cc1
inactive: [4] 24.4% | [9] -5.72%
active: [1] 88.5% | [2] 43.3% | [3] 62.4% | [5] 88% | [6] 98.7% | [7] 94.8% | [8] 66.9% | [10] 48.6%

O=C(OCCC12CC3CC(CC(C3)C1)C2)c1ccc(NCc2cc(O)ccc2O)cc1
inactive: [2] 25.4% | [3] 11.1%
active: [1] 88.1% | [4] 57.7% | [5] 72.6% | [6] 80.7% | [7] 75.3% | [8] 83.8% | [9] 97.1% | [10] 98.4%
